Compounds with a hit are over-represented: about 5.2% of the library has one in this group of screens.
Tau fibril ThT – tau fibrillization inhibition (ThT binding); recombinant tau K18 P301L, heparin-induced fibrillization, ThT fluorescence; Potency, µM (titrated, usually from 57.4 µM), for inactives: at the highest dose activity, negative = inhibition, usual class: inhibitors; hit rate 2.1% among 270,000; also: potency is read from the fitted curve at half-maximal effect; nearly all actives have a fitted effect of over 55% in size
Target sequence (P10636 561-689 P618L limits assumed): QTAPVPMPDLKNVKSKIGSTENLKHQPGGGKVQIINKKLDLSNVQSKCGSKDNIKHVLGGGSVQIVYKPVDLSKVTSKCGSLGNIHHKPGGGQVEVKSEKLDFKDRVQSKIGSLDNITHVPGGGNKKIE
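Aggregation was driven by heparin (20 uM final) acting on recombinant tau […] bearing P301L in 100 mM sodium acetate pH 7; fibrils were detected with Thioflavin T.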
Coupling enz – counter-screen for Giardia aldolase inhibitors: coupling enzyme system; coupling enzyme system counterscreen, AmpLite Red fluorescence; activity change, negative = inhibition, % at 58.2 µM, hits read low; hit rate 0.67% among 290,000; in the data active = activity change below about -30%
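Activity here indicates interference with the coupling reaction, not aldolase inhibition. Compounds at 57.5 uM final met coupling enzymes for 10 min at RT; substrate and AmpLite Red detection followed, with a 525/598 nm fluorescence read after 20 min.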
Tau fibril FP – blocks human tau fibril formation measured by polarization | K18 P301L tau heparin fibrillization, Alexa594 FP, 6 h | Potency, µM (titrated, usually from 57.7 µM), without a hit: top-dose activity, negative = inhibition, hits mostly inhibitors | hit rate 0.39% among 280,000 | AID 1468 | P10636; also: potency is read from the fitted curve at half-maximal effect; nearly all actives have a fitted effect of over 55% in size
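Heparin (20 uM) drove fibril formation of recombinant tau K18 P301L, 15 uM unlabeled with 0.24 uM Alexa 594 label, for 6 hr at 37 C in 100 mM sodium acetate pH 7. Fluorescence polarization (555/632 nm) read 1 hr after 30 uM ThT.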
Sfp PPTase inh – inhibitors of Bacillus subtilis Sfp phosphopantetheinyl transferase; Biochemical Sfp PPTase activity, qHTS; Potency, µM, for the others: largest response in the series, negative = inhibition, most hits filed as inhibitors; AID 1490; Q9F4F7; hit rate 3.5% among 310,000;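 also: the enzyme is Sfp with the accession as filed and its product quenches rhodamine fluorescence; potency is read from the fitted curve at half-maximal effect; 0% = enzyme reaction without inhibitor and -100% = no enzyme wells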
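Fluorescence-quenching assay: 15 nM Sfp-PPTase preincubated 15 min at room temperature with compound, then 5 uM rhodamine-CoA and 12.5 uM BHQ-2-labelled YbbR peptide added. Fluorescence (ex 525/em 598 nm) read at start and after 30 min; difference gives rate.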
Tau fluor cs – counter-screen for tau fibril formation inhibitors; AID 1463; hit rate 0.93% among 280,000; Potency, µM (doses to about 57.7 µM), for inactives: at the highest dose activity change, negative = decrease; tau K18 P301L Alexa594 fluorescence, heparin fibrillization; also: potency is read from the fitted curve at half-maximal effect; nearly all actives have a fitted effect of over 55% in size
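Human tau K18 P301L (15 uM unlabeled, 0.24 uM Alexa 594-labeled) in 100 mM sodium acetate pH 7 with 20 uM heparin, 6 hr at 37 C. ThT 30 uM added, 1 hr ambient; Alexa 594 FP and total fluorescence read at 555/632 nm.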
Starred values were filed as active, the others as inactive; u = inconclusive; x = no result given; [ ] = dose if it differs, or a comment. Unless noted, calls follow the shape of the dose curve; as a rule, active = well fitted curve in the direction sought with a large enough effect; inconclusive = small, poorly fitted or top-dose-only effect, or another doubt; inactive = no such curve, though single readings can be large; an effect the other way counts as inactive or inconclusive. Unless noted, % is scaled to controls: 0 for no effect and ±100 for the full control effect.

SMILES	Tau fibril ThT	Coupling enz	Tau fibril FP	Sfp PPTase inh	Tau fluor cs
COc1ccc(NC(=O)CSc2nc(-c3cccc(C)c3)[nH]c2-c2ccccc2)cc1OC	u	x	14.3%	x	8.91µM*[quencher]
N#Cc1c(NC(=O)c2cnccn2)sc2c1CCCC2	u	-2.7	-11.8%	25.1µM*	-28.6%
CCOc1ccccc1C1C(C#N)=C(N)Oc2n[nH]c(CC)c21 (stereo not drawn)	-9.1%	-1.3	-0.5%	8.6%	-9.0%
CCOC(=O)c1nc(Nc2ccc(Nc3ccccc3)cc2)c2ccccc2n1	5.01µM*	-2.8	5.3%	8.6%	7.08µM*[quencher]
COc1ccccc1/C=N/NC(=O)c1cc2c(OC)c(OC)ccc2[nH]1	x	0.1	x	-19.6%	x
CC1CCN(C(=O)CSc2nnc(-c3cc4ccccc4cc3O)n2Cc2ccco2)CC1	u	5.2	9.5%	28.2µM*	-8.9%
COc1ccc(OC)c(NC(=O)c2nc(S(=O)(=O)Cc3ccccc3)ncc2Cl)c1	x	x	x	-5.1%	x
COc1cc2[nH]c3c(Cl)ncnc3c2cc1OC	u	-42.8*	0.8%	-9.3%	-16.0%
CCCC(=O)N(c1ccc2oc(=O)sc2c1)S(=O)(=O)c1cccs1	31.6µM*	1.3	u	u	-23.0%
O=C(O)Cn1cc(C(=O)c2ccco2)c2ccccc21	-6.9%	-0.6	-3.0%	-21.6%	-1.0%
CCCCn1c(SCC(=O)Nc2ccc(OC)cc2)nc2ccc(N3CCOCC3)cc2c1=O	u	-31.6*	11.9%	-37.5%	-28.4%
CCOC(=O)COc1ccc(C)cc1C(=O)c1ccn2nc(-c3ccc(F)cc3)cc2n1	-1.9%	x	-6.9%	x	-14.7%
COc1ccc(S(=O)(=O)N(C(=O)C(C)C)c2ccc3oc(=O)sc3c2)cc1	u	6.6	-17.9%	u	-23.2%
COc1ccc(OC)c(-n2c(Cn3c(-c4ccccn4)nc4ccccc43)n[nH]c2=S)c1	-8.0%	0.1	2.9%	25.1µM*	5.3%
Cc1nn(C(=O)c2ccc(Cl)cc2)c(C)c1S(=O)(=O)N1CCCCCC1	u	x	13.5%	x	2.1%
COc1cc(C(=S)N2CCOCC2)cc(OC)c1OC(=O)Cc1ccc(F)cc1	-11.8%	2.3	-11.6%	44.7µM*	-11.3%
Cc1ccc2nc(NC(=O)C3CCN(S(=O)(=O)c4cc([N+](=O)[O-])ccc4Cl)CC3)sc2c1	u	-1.1	6.1%	-3.5%	u
COc1ccc(N2CCN(S(=O)(=O)CCNC(=O)Cc3ccc(Cl)cc3)CC2)cc1	-2.1%	x	1.2%	x	-4.2%
COc1cccc(/C=N/NC(=O)c2cc3c(OC)c(OC)ccc3[nH]2)c1OC	7.94µM*	-4.9	u	0.7%	u
CCOCC(=O)Nc1nnc(COCC)s1	1.0%	1.2	3.7%	3.6%	2.8%
COc1ccc(/C(O)=C2\C(=O)C(=O)N(CCN3CCOCC3)C2c2ccccc2OC)cc1 (stereo not drawn)	-8.5%	2.9	-2.0%	6.9%	-1.5%
S=c1[nH]c(-c2ccccc2)cn1/N=C/c1cccnc1	x	-0.5	-4.3%	44.7µM*	-3.8%
c1cc2c3c(cccc3c1)NC1(CCC3(CC1)Nc1cccc4cccc(c14)N3)N2	15.8µM*	-11.9	-10.6%	u	12.6µM*[quencher]
COc1ccc(OC)c(/C=N/NC(=O)c2cc[n+](CC(=O)c3ccccc3)cc2)c1	11.2µM*	-3.2	-7.1%	2.9%	u
Cc1nc(C2CCC3C4CCC5=CC(=O)CC[C@]5(C)C4CC[C@]23C)cs1 (stereo partly drawn)	u	0.4	3.1%	79.4µM*	11.9%
SMILES	Tau fibril ThT	Coupling enz	Tau fibril FP	Sfp PPTase inh	Tau fluor cs
Cc1ccc(NC(=O)c2sc(=S)n(-c3cc(C)ccc3F)c2N)cc1	-8.5%	-11.0	-4.5%	50.1µM*	-9.9%
Cc1ccc(S(=O)Cc2nc(-c3ccc(C(=O)NCc4cccc(C)c4)cc3)oc2C)cc1 (stereo not drawn)	-2.2%	x	-7.4%	x	4.1%
O=C(Nc1ccc(N=Nc2ccccc2)c(NC(=O)C2CCCO2)c1)C1CCCO1 (stereo not drawn)	14.1µM*	2.3	-1.9%	-23.5%	-26.6%
CCOC(=O)c1c(NC(=O)COC(=O)Cn2c(C)nc3ccccc32)sc2c1CCCC2	u	-3.5	2.5%	31.6µM*	-6.8%
COc1ccc(-c2nnc(SCC(=O)Nc3ccc4c(c3)OCCO4)n2N)cc1OC	u	3.1	-1.5%	15.5%	-13.9%
CCc1nnc2n1N=C(c1ccc(Br)cc1)CS2	x	3.2	x	-0.3%	x
NNC(=O)CCc1c[nH]c2ccccc12	u	-3.4	-1.4%	7.8%	-27.1%
O=C(CN1CCOCC1)Nc1ccccc1Sc1ccccc1	-5.9%	1.2	7.3%	15.3%	-2.6%
COc1ccc(OC)c(-n2c(-c3ccc(C)cc3)n[nH]c2=S)c1	-5.2%	2.4	-5.6%	1.3%	-0.7%
COc1ccc(Cl)cc1Nc1ccc2cc(S(=O)(=O)N3CCCCC3)ccc2n1	-8.9%	x	0.1%	x	10µM*[quencher]
CCCCCNC(=O)c1ccc2c(c1)nc(C)n2-c1cccc(C)c1	-5.3%	x	13.6%	x	3.7%
CC(=O)OC1CC[C@]2(C)C(CC(OC(C)=O)[C@@]3(C)C4=CC(=O)OC(c5ccoc5)[C@]4(C)CCC23)C1(C)C (stereo partly drawn)	u	-0.2	-1.5%	0.3%	-1.0%
Cc1cc(C)nc(N/N=C/c2ccc(Cl)cc2)n1	-3.9%	3.3	5.5%	u	6.0%
CN(C)c1ncc2nc(-c3cn(C)c4ccccc34)c(=O)n(C[C@H]3CCCO3)c2n1	x	2.4	x	17.4%	x
CCOC(=O)c1c(NC(=O)c2nn(CC)cc2Br)sc2c1CCCCC2	u	-0.9	-15.5%	20µM*	-26.2%
COc1cc(-c2cc(C(=O)Nc3cccc(S(=O)(=O)N(C)C)c3)c3ccccc3n2)cc(OC)c1OC	x	-4.4	x	14.2%	x
O=C1NC(=Nc2ccccc2)S/C1=C/c1cccs1	-20.3%	1.9	1.0%	6.3%	-14.1%
CCNc1ccccc(C(=O)/C=C/c2ccc3c(c2)OCO3)c1=O	14.1µM*	-27.1	u	44.7µM*	u
Cc1cccc(C)c1NC(=O)c1cnccn1	x	-0.1	x	13.4%	x
N#CC1=C(N)C(C#N)(C#N)C(c2cccnc2)C2CCCC=C12 (stereo not drawn)	u	-36.5*	u	17.8µM*	-6.5%
CCN(CC)C(=N)/C(C#N)=N/Nc1ccc(C)cc1	u	-0.9	4.1%	1.2%	-23.8%
COc1cccc(OCCn2cc(/C=N/NC(=O)c3ccncc3)c3ccccc32)c1	u	0.0	10.4%	-0.9%	14.1µM*[quencher]
O=C1ON=C(c2ccccc2)/C1=C/c1ccc(O)cc1	x	0.5	x	50.1µM*	x
Cc1ccc(-c2cc(C(=O)Nc3ccccc3C)c3ccccc3n2)o1	-16.6%	1.2	-2.0%	8.91µM*	-9.6%
COc1ccc(NC(=O)c2oc3ccccc3c2NC(=O)C23CC4CC(CC(C4)C2)C3)c(OC)c1	-4.6%	x	-7.3%	x	u
O=S(=O)(O)c1cc(I)c(O)c2ncccc12	x	x	x	2.51µM*	x
CSCSC1=C(C#N)C(c2ccc(Cl)cc2)C(C(C)=O)=C(C)N1 (stereo not drawn)	-12.3%	0.3	-2.9%	10µM*	-27.1%
O=[N+]([O-])c1c(NCc2ccco2)ccc2nonc12	-13.2%	-1.2	12.7%	0.1%	-0.4%
O=c1c2ccccc2ncn1Cc1ccc(Cl)c(Cl)c1	x	0.0	x	-11.8%	x
